NPSR antag = blocks cAMP signaling of the human neuropeptide S receptor; CHO-NPSR cells, cAMP TR-FRET, antagonist mode; Potency, µM (top dose mostly 38.3 µM), most hits filed as inhibitors; Q6W5P4; 1% of 220,000 active; also: nearly all actives have a fitted effect of over 50% in size
ALDH1A1 inh = inhibitors of human aldehyde dehydrogenase 1A1 | 7.3% of 220,000 active | Potency, µM (series often up to 75.3 µM), actives largely listed as inhibitors | Purified ALDH1A1, NADH fluorescence, propionaldehyde substrate | P00352; active = well fitted inhibition curve with a large enough effect, not every such curve was filed as active; inconclusive = small, poorly fitted or top-dose-only effect, or another doubt; inactive = no such curve, though single readings can be large or run the other way
IMPase Li inh = cell-permeable IMPase inhibitors with lithium potentiation; CHO-M1 cells, IP1 TR-FRET (IP-One), carbachol + lithium; Potency, µM (top dose mostly 59.4 µM), usual class: inhibitors; 0.35% of 210,000 active; AID 1457;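 also: IP1 builds up when IMPase is blocked and the TR-FRET signal falls; nearly all actives have a fitted effect of over 50% in size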
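Steps: plate 2000 CHO-M1 cells per well and culture 16–30 h; add compound and lithium; incubate 30 min, 37C; add d2-IP1 tracer and Eu cryptate anti-IP1 antibody in lysis buffer; read after 10 min at room temperature.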
HPGD inh = blocks human HPGD enzyme activity; AID 894; P15428; Potency, µM, actives largely listed as inhibitors; 4.3% of 150,000 active; purified HPGD, NADH fluorescence kinetic, PGE2 substrate; active = well fitted inhibition curve with a large enough effect, not every such curve was filed as active; inconclusive = small, poorly fitted or top-dose-only effect, or another doubt; inactive = no such curve, though single readings can be large or run the other way
Target sequence (P15428 whole entry, looked up): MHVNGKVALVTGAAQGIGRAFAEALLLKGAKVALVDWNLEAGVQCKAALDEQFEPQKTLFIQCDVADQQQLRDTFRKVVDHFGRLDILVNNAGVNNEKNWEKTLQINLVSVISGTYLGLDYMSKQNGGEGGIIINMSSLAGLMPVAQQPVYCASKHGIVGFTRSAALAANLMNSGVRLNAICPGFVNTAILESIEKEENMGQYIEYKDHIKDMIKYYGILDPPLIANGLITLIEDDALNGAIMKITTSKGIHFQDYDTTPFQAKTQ
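20 nM HPGD preincubated 15 min at room temperature with compound in 50 mM Tris-HCl pH 8, 0.01% Tween 20. Started with 1 mM NAD+ and 30 uM prostaglandin E2; NADH fluorescence (360/450 nm) read 5 times over 30-s intervals, last minus first.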
IMPase cell inh = cell-permeable inhibitors of inositol monophosphatase (IMPase); P97697; CHO-M1 cells, IP1 accumulation, HTRF TR-FRET ratio; inhibition (IP1 accumulation), % at 46.1 µM; 120,000 tested, under 10 active; AID 901; active = well fitted curve in the direction sought with a large enough effect in the signal ratio, not every such curve was filed as active; inconclusive = small, poorly fitted or top-dose-only effect, or a change in a side signal; inactive = no such curve, though single readings can be large or run the other way; the % refers to the signal ratio;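 also: cells stimulated with carbachol in lithium chloride buffer; higher means more IMPase inhibition seen as more IP1 and lower FRET ratio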
Target sequence (P97697 whole entry, looked up): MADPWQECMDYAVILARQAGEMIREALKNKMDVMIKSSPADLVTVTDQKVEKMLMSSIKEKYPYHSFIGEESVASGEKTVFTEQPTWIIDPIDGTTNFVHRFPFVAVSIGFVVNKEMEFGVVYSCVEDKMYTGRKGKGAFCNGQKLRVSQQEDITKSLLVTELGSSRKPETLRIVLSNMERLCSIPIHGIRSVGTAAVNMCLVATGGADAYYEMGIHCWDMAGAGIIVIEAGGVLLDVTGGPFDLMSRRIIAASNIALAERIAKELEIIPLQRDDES
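In this qHTS, compounds (final up to 46 uM) act on CHO-M1 cells that are then activated through the M1 receptor with carbachol, in pH 7.4 buffer containing 50 mM LiCl, for 30 min. IP1 accumulation is quantified by the IP-One immunoassay.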
ALOX12 inhib = inhibitors of human 12-lipoxygenase (ALOX12). Potency, µM (top dose mostly 57.1 µM), hits mostly inhibitors. P18054. purified 12-hLO, xylenol orange hydroperoxide absorbance. 0.12% of 150,000 active; also: nearly all actives have a fitted effect of over 55% in size
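Lipoxygenase turnover measured by absorbance at 573 and 405 nm after Fe-XO development. Human 12hLO 150 nM, arachidonate 40 uM, pH 7.0 Hepes buffer with detergent; 15 min compound preincubation, 30 min reaction.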
Each line names hits and unclear results; the compound was inactive in the other large screens. Hits are enriched below; roughly 8.9% of the tested compounds scored in any of these assays. Unless noted, calls follow the shape of the dose curve; as a rule, active = well fitted curve in the direction sought with a large enough effect; inconclusive = small, poorly fitted or top-dose-only effect, or another doubt; inactive = no such curve, though single readings can be large; an effect the other way counts as inactive or inconclusive.

CCOC(=O)c1c(NC(=O)CNCCOC)sc2c1CCCC2	ALDH1A1 inh 25µM, IMPase cell inh inconclusive
COc1cccc(-c2csc(N3CCN(C(=O)C4CCCCC4)CC3)n2)c1	ALDH1A1 inh 13µM
NC(=O)c1c(N)sc2c1CCC2	ALDH1A1 inh inconclusive (no result: HPGD inh, IMPase cell inh, ALOX12 inhib)
CCN(Cc1nc2ccccc2c(=O)[nH]1)Cc1nc2ccsc2c(=O)[nH]1	none (no result: HPGD inh, IMPase cell inh, ALOX12 inhib)
O=C(CSc1ccc(-c2ccco2)nn1)c1ccc(F)cc1	ALDH1A1 inh 3.2µM, HPGD inh inconclusive
COc1ccc(CCNC(=O)c2nonc2N)cc1OC	none
COc1ccc(N2CCN(c3nc4ccccc4nc3NS(=O)(=O)c3ccccc3)CC2)cc1	none
CC(C)(C)NCCOCCOc1ccccc1-c1ccccc1	ALDH1A1 inh 25µM
CCC(CC)C(=O)Nc1ccc(Sc2ccc([N+](=O)[O-])cc2)cc1	NPSR antag inconclusive, ALDH1A1 inh 1.1µM (no result: IMPase Li inh, HPGD inh)
Cc1ccc(C)c(NC(=O)CN(C)C(=O)CCN2C(=O)c3ccccc3C2=O)c1	none (no result: IMPase Li inh, HPGD inh)
Cc1ccc(SCc2[nH]nc3c2C2(C(=O)Nc4ccc([N+](=O)[O-])cc42)C(C#N)=C(N)O3)cc1 (stereo not drawn)	ALDH1A1 inh 13µM, IMPase cell inh inconclusive
CC1CCCC(C)N1C(=O)CSc1nc2ccccc2s1 (stereo not drawn)	ALDH1A1 inh 22µM, HPGD inh 2.2µM
O=C(NCc1cccnc1)C1CCC(CNS(=O)(=O)c2ccc(Cl)cc2)CC1 (stereo not drawn)	ALDH1A1 inh inconclusive (no result: HPGD inh, IMPase cell inh, ALOX12 inhib)
Cc1ccc(SCCNC(=O)/C=C/c2ccc(Cl)cc2)cc1	none (no result: IMPase cell inh)
CCn1c(C)c(CCC(=O)O)c(=O)n2nc(-c3ccccc3OC)cc12	ALDH1A1 inh inconclusive, IMPase Li inh 10µM, HPGD inh inconclusive, IMPase cell inh inconclusive
O=C1C2C(c3ccccc3)C=CC(c3ccccc3)C2C(=O)N1CCCO (stereo not drawn)	none
COc1ccc(C2C(C(=O)/C=C/c3ccco3)=C(O)C(=O)N2CCN2CCOCC2)cc1 (stereo not drawn)	ALDH1A1 inh 20µM (no result: HPGD inh, IMPase cell inh, ALOX12 inhib)
O=C(O)C1CC(=O)n2c(nc3ccccc32)S1 (stereo not drawn)	ALDH1A1 inh 25µM
Cc1ccccc1OCCCC(=O)Nc1ccc2c(c1)OCO2	ALDH1A1 inh inconclusive
O=C1c2ccccc2C(=O)c2c1ccc(O)c2O	ALDH1A1 inh inconclusive, HPGD inh 28µM, IMPase cell inh inconclusive, ALOX12 inhib inconclusive (no result: NPSR antag)
CCOC(=O)N/N=C(C)/C=C/c1ccco1	ALDH1A1 inh 10µM (no result: IMPase cell inh)
O=c1[nH]nc(-c2ccc(F)cc2)cc1Cc1ccc(F)cc1	none (no result: ALDH1A1 inh, IMPase Li inh, HPGD inh, IMPase cell inh, ALOX12 inhib)
CS(=O)(=O)Nc1cccc(C2=NN(S(C)(=O)=O)C(c3ccc4c(c3)OCO4)C2)c1 (stereo not drawn)	none (no result: IMPase cell inh)
O=C(CCSCc1ccc(Cl)cc1)NCc1ccco1	none (no result: HPGD inh, IMPase cell inh, ALOX12 inhib)
c1ccc(-c2ccc(C3=Nn4c(Cn5nnc6ccccc65)nnc4SC3)cc2)cc1	NPSR antag inconclusive, ALDH1A1 inh 28µM, HPGD inh 18µM
Cc1ccc(S(=O)(=O)N2CCC(C(=O)NNC(=O)c3cccnc3)CC2)cc1	none (no result: HPGD inh, IMPase cell inh, ALOX12 inhib)
OCC(O)/C=N/Nc1nc2ccccc2s1 (stereo not drawn)	none (no result: HPGD inh, IMPase cell inh, ALOX12 inhib)
C/C(=N\NC(=O)CC1N=C(Cc2ccccc2)NNC1=O)c1ccc(Br)cc1 (stereo not drawn)	none (no result: IMPase Li inh, HPGD inh, IMPase cell inh, ALOX12 inhib)
Cc1ccc(SCCNC(=O)/C=C/c2ccccc2Cl)cc1	ALDH1A1 inh 13µM, HPGD inh inconclusive
Cc1[nH]c(=O)[nH]c(=O)c1/C=N/NC(=O)[C@@H](N)CC(C)C	none (no result: ALDH1A1 inh, IMPase Li inh, HPGD inh, IMPase cell inh, ALOX12 inhib)
CC(C)[C@@H](CC(=O)N[C@@H]1CCCC[C@H]1C(=O)N[C@H](CC(=O)N[C@@H](CCC(=O)O)CC(=O)O)Cc1c[nH]c2ccccc12)NC(=O)C[C@H](CO)NC(=O)[C@@H]1CNCC[C@H]1N	ALDH1A1 inh inconclusive (no result: NPSR antag, IMPase cell inh)
CCOC(=O)N=Nc1c(O)n(Cc2ccccc2)c2ccccc12	ALDH1A1 inh 8.9µM (no result: HPGD inh, IMPase cell inh, ALOX12 inhib)
Cc1ccc(CN=Cc2[nH]c3ccc(Br)c(Cl)c3c2O)cc1	ALDH1A1 inh 0.4µM, IMPase Li inh 8.9µM, HPGD inh 28µM, ALOX12 inhib inconclusive
CCN(CC)C(=S)SCC(=O)NC12CC3CC(CC(C3)C1)C2	ALDH1A1 inh 4.5µM, HPGD inh 14µM (no result: IMPase cell inh)
CCCN1C(=O)COc2ccc(-c3n[nH]c(=O)c4ccccc34)cc21	none (no result: HPGD inh, IMPase cell inh, ALOX12 inhib)

Compound activity as filed in PubChem BioAssay.
